Source: the supplement of paper PMC9262897, “Low-cost anti-mycobacterial drug discovery using engineered E. coli” (Nature Communications, 2022)
Structures can show the parent of a compound that is named as a salt. ± gives the standard deviation of the averaged measurements.

System: E. coli TESEC Mtb Alr
Experiment: growth (OD600 after 10 h); higher = more growth (less inhibition)
Conditions: compound 0.1 mM
Description: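 TESEC Mtb Alr E. coli, or the Alr+ wild-type control, in 384-well plates with Prestwick library compounds at 0.1 mM and 1% DMSO, across arabinose induction levels of 1E3 to 1E7 nM. Growth is read as OD600 after 10 h at 37 °C in triplicate biological replicates.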

[1] = arabinose 1000 nM, raw OD600 reference: median of DMSO wells 0.294, cell-free background 0.041
[2] = arabinose 10000 nM, raw OD600 reference: median of DMSO wells 0.264, cell-free background 0.041
[3] = arabinose 100000 nM, raw OD600 reference: median of DMSO wells 0.201, cell-free background 0.041
[4] = arabinose 1000000 nM, raw OD600 reference: median of DMSO wells 0.193, cell-free background 0.041
[5] = arabinose 10000000 nM, raw OD600 reference: median of DMSO wells 0.146, cell-free background 0.041

Row | SMILES | growth [1] | growth [2] | growth [3] | growth [4] | growth [5]
1 | CC[C@]12CCCN3CCc4c(n(c5ccccc45)[C@@](O)(C(=O)OC)C1)[C@@H]32 [Vincamine] | 0.276 ± 0.0046 | 0.258 ± 0.0043 | 0.193 ± 0.023 | 0.173 ± 0.0043 | 0.138 ± 0.0023
2 | c1cnc(N2CCN(Cc3ccc4c(c3)OCO4)CC2)nc1 [Piribedil hydrochloride] | 0.273 ± 0.0036 | 0.256 ± 0.0059 | 0.179 ± 0.01 | 0.166 ± 0.0044 | 0.14 ± 0.0043
3 | CN1CCC(=C2c3ccccc3C=Cc3ccccc32)CC1 [Cyproheptadine hydrochloride] | 0.163 ± 0.02 | 0.16 ± 0.0079 | 0.12 ± 0.0049 | 0.0596 ± 0.00044 | 0.0772 ± 0.00078
4 | O=C1NCN(c2ccccc2)C12CCN(CCCC(c1ccc(F)cc1)c1ccc(F)cc1)CC2 [Fluspirilen] | 0.044 ± 0.0032 | 0.0402 ± 0.00092 | 0.0775 ± 0.0044 | 0.0438 ± 0.0018 | 0.0681 ± 0.0024
5 | CC[C@H](C)C(=O)O[C@H]1CCC=C2C=C[C@H](C)[C@H](CC[C@@H]3C[C@@H](O)CC(=O)O3)[C@H]21 [Mevastatin] | 0.152 ± 0.1 | 0.166 ± 0.08 | 0.134 ± 0.0032 | 0.0515 ± 0.0016 | 0.0677 ± 0.0034
6 | Nc1c2ccccc2nc2ccccc12 [Aminacrine] | 0.0397 ± 0.00091 | 0.0408 ± 0.0025 | 0.043 ± 0.0015 | 0.0398 ± 0.0011 | 0.0406 ± 0.00096
7 | CC1CS(=O)(=O)CCN1/N=C/c1ccc([N+](=O)[O-])o1 (stereo not given) [Nifurtimox] | 0.0539 ± 0.0037 | 0.04127 ± 0.00031 | 0.0564 ± 0.0035 | 0.0414 ± 0.00017 | 0.0554 ± 0.00081
8 | COc1cccc2c1C(=O)c1c(O)c3c(c(O)c1C2=O)C[C@@](O)(C(=O)CO)C[C@@H]3O[C@H]1C[C@H](N)[C@H](O)[C@H](C)O1 [Doxorubicin hydrochloride] | 0.0479 ± 0.0023 | 0.047 ± 0.002 | 0.0467 ± 0.00066 | 0.04497 ± 0.00012 | 0.0474 ± 0.0025
